About 6,500 targets were measured; listed, in parts, are those with a hit and a random draw of the rest. About 2% of all pairs of compound and target were hits. Values without a mark were called inactive.
Compound: COC(=O)C#Cc1ccccc1 [methyl 3-phenylpropiolate]
Assay: log2 ratio of iodoacetamide-alkyne labeling of the cysteine site, DMSO over compound (competition); higher = stronger covalent engagement of the cysteine by the compound, active = 1 or more
Settings: 500 µM; treatment time 1 h; system: HEK293T cell lysate
Procedure, shortened: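 Three replicates, each with duplicate channels, were prepared from HEK293T lysate (2 mg/mL) treated with vehicle or electrophile at 500 µM for 1 h at ambient temperature. Iodoacetamide alkyne was then applied for 1 h, and samples were clicked to sCIP-TMT reagents, pooled, trypsin-digested overnight at 37 °C, enriched on streptavidin, acid-eluted and analysed on Orbitrap Eclipse LC-MS/MS with FAIMS, with FragPipe quantification. The log2 competition ratio per cysteine is the mean control-channel divided by the mean compound-channel reporter intensity. Cysteines quantified in only one replicate were left out.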

Chain of UniProt Q9HCK1 (Q9HCK1 whole entry): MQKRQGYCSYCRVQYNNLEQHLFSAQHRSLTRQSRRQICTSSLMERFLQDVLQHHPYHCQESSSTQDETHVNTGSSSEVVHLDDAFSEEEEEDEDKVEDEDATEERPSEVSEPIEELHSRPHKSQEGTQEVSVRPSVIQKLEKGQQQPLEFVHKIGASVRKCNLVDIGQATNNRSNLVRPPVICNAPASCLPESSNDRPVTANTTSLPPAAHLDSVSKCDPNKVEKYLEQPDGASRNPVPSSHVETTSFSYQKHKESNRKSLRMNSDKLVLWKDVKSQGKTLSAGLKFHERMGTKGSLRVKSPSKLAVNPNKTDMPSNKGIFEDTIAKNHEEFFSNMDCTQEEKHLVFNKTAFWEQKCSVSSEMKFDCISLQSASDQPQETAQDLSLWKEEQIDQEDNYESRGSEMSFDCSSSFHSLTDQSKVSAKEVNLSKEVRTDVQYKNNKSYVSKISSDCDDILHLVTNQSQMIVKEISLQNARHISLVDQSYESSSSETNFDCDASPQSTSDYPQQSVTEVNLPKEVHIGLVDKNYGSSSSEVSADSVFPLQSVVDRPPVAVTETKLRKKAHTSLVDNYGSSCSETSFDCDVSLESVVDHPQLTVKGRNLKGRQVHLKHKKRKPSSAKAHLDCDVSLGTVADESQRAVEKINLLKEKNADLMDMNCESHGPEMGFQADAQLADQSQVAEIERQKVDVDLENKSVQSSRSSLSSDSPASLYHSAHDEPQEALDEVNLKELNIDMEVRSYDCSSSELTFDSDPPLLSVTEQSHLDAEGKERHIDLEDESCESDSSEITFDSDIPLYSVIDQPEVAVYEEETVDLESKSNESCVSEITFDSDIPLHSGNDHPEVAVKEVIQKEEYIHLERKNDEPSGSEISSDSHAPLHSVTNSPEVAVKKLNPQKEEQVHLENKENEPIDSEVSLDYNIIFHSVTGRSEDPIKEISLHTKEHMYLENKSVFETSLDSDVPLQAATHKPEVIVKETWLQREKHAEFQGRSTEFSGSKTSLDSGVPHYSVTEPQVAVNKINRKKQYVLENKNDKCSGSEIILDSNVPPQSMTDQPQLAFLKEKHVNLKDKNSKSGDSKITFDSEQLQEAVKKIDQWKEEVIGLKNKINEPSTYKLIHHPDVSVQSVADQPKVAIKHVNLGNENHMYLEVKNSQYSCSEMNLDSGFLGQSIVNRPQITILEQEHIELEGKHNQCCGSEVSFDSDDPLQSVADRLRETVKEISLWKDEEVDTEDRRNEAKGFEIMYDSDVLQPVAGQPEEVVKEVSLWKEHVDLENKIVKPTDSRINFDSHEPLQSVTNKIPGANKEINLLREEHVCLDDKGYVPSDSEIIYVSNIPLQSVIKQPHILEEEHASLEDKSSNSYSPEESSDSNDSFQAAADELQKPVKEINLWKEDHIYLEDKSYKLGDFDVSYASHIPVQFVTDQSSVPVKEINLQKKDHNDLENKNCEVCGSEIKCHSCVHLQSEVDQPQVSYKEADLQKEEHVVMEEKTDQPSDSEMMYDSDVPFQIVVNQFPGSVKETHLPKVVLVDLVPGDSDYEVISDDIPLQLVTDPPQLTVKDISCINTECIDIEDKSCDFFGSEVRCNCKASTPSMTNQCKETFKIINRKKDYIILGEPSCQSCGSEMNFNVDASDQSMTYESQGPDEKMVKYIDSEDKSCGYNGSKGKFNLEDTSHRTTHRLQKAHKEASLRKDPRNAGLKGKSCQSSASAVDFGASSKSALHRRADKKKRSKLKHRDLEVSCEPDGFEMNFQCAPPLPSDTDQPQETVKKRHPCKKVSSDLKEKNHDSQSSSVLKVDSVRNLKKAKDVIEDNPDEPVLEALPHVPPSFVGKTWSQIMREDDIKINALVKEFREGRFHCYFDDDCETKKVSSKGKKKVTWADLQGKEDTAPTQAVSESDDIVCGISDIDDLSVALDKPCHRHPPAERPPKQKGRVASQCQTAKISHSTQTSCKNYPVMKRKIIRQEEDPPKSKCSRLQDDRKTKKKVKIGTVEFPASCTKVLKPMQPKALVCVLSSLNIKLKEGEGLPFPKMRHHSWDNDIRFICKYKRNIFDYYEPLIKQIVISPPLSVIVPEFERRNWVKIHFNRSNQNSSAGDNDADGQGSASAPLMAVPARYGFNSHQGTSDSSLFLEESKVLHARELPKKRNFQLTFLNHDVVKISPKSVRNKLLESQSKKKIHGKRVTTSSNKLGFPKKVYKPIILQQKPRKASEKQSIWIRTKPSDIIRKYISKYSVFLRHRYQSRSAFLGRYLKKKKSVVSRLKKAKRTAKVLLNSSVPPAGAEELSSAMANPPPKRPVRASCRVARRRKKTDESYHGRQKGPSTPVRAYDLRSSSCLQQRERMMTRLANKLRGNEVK
Chain of UniProt Q9HB71 (Q9HB71 whole entry): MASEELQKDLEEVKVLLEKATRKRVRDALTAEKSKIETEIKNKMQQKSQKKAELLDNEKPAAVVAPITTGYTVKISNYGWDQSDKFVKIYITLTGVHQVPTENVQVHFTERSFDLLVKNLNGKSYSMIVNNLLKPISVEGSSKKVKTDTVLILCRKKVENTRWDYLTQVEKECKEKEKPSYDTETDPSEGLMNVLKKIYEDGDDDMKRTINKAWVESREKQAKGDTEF
Chain of UniProt Q9UIG0 (Q9UIG0 whole entry, looked up): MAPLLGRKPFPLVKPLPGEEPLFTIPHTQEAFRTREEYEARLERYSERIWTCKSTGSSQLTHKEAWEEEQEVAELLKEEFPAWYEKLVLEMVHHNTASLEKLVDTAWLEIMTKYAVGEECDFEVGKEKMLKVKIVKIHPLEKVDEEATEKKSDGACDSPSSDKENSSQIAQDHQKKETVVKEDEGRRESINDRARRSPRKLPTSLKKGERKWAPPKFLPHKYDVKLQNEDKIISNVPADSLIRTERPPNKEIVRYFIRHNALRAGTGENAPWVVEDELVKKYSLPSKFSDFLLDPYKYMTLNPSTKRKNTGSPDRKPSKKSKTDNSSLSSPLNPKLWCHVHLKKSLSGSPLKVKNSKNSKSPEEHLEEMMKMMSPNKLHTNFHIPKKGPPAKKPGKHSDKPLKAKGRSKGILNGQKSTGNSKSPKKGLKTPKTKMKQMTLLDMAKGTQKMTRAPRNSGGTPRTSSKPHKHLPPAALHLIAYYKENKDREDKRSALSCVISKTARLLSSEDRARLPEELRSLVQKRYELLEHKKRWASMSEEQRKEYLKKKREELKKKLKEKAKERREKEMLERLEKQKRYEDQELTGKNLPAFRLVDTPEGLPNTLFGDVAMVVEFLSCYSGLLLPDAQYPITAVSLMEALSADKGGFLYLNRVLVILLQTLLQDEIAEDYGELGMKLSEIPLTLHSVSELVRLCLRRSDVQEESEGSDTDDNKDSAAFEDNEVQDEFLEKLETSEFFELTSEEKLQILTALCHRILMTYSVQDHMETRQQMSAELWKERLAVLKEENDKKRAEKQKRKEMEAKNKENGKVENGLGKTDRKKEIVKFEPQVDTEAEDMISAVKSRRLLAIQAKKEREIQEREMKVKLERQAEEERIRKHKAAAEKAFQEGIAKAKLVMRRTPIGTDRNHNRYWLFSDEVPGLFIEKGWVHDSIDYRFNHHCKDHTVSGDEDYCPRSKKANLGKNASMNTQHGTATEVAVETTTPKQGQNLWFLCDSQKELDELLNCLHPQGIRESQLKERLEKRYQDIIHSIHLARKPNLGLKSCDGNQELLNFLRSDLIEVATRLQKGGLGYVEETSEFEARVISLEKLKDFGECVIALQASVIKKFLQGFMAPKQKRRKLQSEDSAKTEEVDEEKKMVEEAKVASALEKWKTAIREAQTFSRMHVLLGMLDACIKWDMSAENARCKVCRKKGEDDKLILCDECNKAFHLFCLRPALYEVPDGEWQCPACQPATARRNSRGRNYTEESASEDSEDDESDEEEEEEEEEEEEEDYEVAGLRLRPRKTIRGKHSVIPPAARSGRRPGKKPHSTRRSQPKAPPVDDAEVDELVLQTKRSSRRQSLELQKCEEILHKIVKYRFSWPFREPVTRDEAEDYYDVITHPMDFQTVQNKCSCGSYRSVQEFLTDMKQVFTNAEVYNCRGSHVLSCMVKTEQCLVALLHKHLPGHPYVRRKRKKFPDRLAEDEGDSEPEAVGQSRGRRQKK
Chain of UniProt Q9H3U1 (Q9H3U1 whole entry, looked up): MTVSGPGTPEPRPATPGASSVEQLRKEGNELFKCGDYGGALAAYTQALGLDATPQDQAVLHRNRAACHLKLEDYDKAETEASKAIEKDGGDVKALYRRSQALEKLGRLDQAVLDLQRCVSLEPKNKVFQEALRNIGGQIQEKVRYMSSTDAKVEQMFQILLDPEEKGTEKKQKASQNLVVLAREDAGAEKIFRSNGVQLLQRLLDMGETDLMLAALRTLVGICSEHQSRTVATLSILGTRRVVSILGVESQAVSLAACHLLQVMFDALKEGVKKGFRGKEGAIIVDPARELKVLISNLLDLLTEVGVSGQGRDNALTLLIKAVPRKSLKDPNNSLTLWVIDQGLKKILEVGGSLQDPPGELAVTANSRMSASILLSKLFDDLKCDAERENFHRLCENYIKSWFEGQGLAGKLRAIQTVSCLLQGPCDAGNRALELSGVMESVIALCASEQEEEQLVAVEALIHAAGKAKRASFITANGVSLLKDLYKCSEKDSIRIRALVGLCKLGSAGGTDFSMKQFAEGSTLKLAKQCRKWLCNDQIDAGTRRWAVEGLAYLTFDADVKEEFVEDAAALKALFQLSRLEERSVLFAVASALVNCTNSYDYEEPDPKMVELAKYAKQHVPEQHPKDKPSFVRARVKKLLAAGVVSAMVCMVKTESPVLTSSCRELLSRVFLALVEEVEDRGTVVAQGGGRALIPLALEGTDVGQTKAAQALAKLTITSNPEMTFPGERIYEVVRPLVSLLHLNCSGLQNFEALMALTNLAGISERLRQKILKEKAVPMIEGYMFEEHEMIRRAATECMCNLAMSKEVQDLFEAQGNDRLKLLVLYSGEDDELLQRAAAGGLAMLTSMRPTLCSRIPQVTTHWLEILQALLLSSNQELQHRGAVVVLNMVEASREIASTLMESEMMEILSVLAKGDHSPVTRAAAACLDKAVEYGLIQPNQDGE

| Target | log2 ratio of iodoacetamide-alkyne labeling |
| --- | --- |
| UBE2O C400 (UniProt Q9C0C9) | -0.416 |
| ZDBF2 C628 (UniProt Q9HCK1) | 0.47 |
| AIM1 C976 (UniProt Q9Y4K1) | 0.347 |
| ASF1B C172 (UniProt Q9NVP2) | 1.22 (active) |
| SPATA5L1 C78 (UniProt Q9BVQ7) | 0.204 |
| COPS7A C110 (UniProt Q9UBW8) | 0.0698 |
| OSBPL3 C203 (UniProt Q9H4L5) | 0.76 |
| SAMHD1 C80 (UniProt Q9Y3Z3) | 0.175 |
| MTPAP C242 (UniProt Q9NVV4) | 0.146 |
| TANC1 C131 (UniProt Q9C0D5) | 0.487 |
| TNKS1BP1 C1337 (UniProt Q9C0C2) | 1.01 (active) |
| SMC4 C190 (UniProt Q9NTJ3) | 0.109 |
| PPA2 C161 (UniProt Q9H2U2) | -0.42 |
| UFC1 C116 (UniProt Q9Y3C8) | 0.115 |
| LARS C573 (UniProt Q9P2J5) | 0.342 |
| TRABD C287 (UniProt Q9H4I3) | 0.0519 |
| LARS C554 (UniProt Q9P2J5) | 1.74 (active) |
| PPME1 C381 (UniProt Q9Y570) | 1.48 (active) |
| NAT10 C489 (UniProt Q9H0A0) | 0.0616 |
| RAB3GAP2 C67 (UniProt Q9H2M9) | 0.306 |

| Target | log2 ratio of iodoacetamide-alkyne labeling |
| --- | --- |
| SAR1A C178 (UniProt Q9NR31) | 0.0354 |
| NUDT5 C76 (UniProt Q9UKK9) | 0.157 |
| SRRM2 C1016 (UniProt Q9UQ35) | 1.12 (active) |
| TNKS1BP1 C1296 (UniProt Q9C0C2) | 0.451 |
| UPF2 C1107 (UniProt Q9HAU5) | 0.18 |
| NOSIP C185 (UniProt Q9Y314) | 0.25 |
| RNF126 C229 (UniProt Q9BV68) | -0.457 |
| KCTD5 C28 (UniProt Q9NXV2) | 0.129 |
| MAP3K4 C163 (UniProt Q9Y6R4) | 0.0336 |
| BAZ1B C953 (UniProt Q9UIG0) | 1.28 (active) |
| UniProt Q9NV64_C29 | 1.11 (active) |
| CPSF3 C655 (UniProt Q9UKF6) | 0.293 |
| CACYBP C173 (UniProt Q9HB71) | 0.182 |
| NOL6 C1034 (UniProt Q9H6R4) | 1.81 (active) |
| AK6 C53 (UniProt Q9Y3D8) | 0.109 |
| UniProt Q9NQG6_C111 | 0.389 |
| UNC45A C420 (UniProt Q9H3U1) | 0.56 |
| UniProt Q9NUQ3_C127 | 0.926 |
| DLGAP4 C726 (UniProt Q9Y2H0) | 0.74 |
| UNC93B1 C583 (UniProt Q9H1C4) | 2.06 (active) |

Source: the supplement of paper PMC11006884
